# Screening data from PubChem.
# The list is not random: actives were taken first. Their share in the collection is about 12%.
# USP28 block: blocks human USP28 ubiquitin-rhodamine cleavage. Q96RU2. purified USP28, Ub-rhodamine cleavage fluorescence, 30 min. inhibition, % at 25 µM. hit rate 3% among 47,000. AID 1645857
# OTUD3 inh: human OTUD3 deubiquitinase inhibition; Q5T2D3; purified OTUD3, Ub-rhodamine fluorescence, 2 h; inhibition, % at 25 µM; hit rate 0.7% among 47,000
# USP30 block: human USP30 deubiquitinase inhibition; Q70CQ3; purified USP30, Ub-rhodamine cleavage fluorescence; inhibition, % at 25 µM; hit rate 5.3% among 47,000; AID 1645860
# USP17 inh: human USP17-like deubiquitinase inhibition. purified USP17, Ub-rhodamine cleavage fluorescence, 3 h. inhibition, % at 50 µM. hit rate 6.5% among 47,000. AID 1645855
# The depositor's hits bear a star; . = no result shown. No stated cut-off is given here; in the data, active means inhibition above about 30%; inactive means the rest.
SMILES,USP28 block,OTUD3 inh,USP30 block,USP17 inh
O=C(Nc1cccc(-c2ccc(N3CCOCC3)nn2)c1)c1cccc2ccccc12,-3,-3,1,15
Cc1nn(C)cc1C(C(=O)NC1CCCCC1)N(C(=O)CN1C(=O)c2ccccc2S1(=O)=O)c1ccc2c(c1)OCO2 (centres undefined),.,4,.,56*
Cn1nc(-c2ccccc2)c(CO)c1Sc1ccccc1Cl,8,-5,6,49*
Cc1ccc2c(c1)OCC(=O)N2Cc1nc(-c2ccccc2)no1,29,10,26,45*
O=C(Cn1c(COc2ccccc2)nc2ccccc21)Nc1cc(Cl)cc(Cl)c1,12,8,31*,16
CC(=O)c1ccccc1NC(=O)COc1ccc(-c2ccc(C#N)cc2)cc1,9,5,5,78*
O=C(NCC(c1cccnc1)N1CCc2ccccc2C1)c1cccc(Cl)c1 (centres undefined),-3,-10,-27,-5
CC(=O)NC[C@H]1C[C@]2(C)[C@@H](CCCC[C@]2(C)O)N1C(=O)Cc1c(C)noc1C,5,9,15,5
O=C(c1nc(-c2ccc3cc[nH]c3c2)no1)N1CCCC1,1,1,-1,3
O=C(CCc1nnc2n(Cc3ccc(F)cc3)c(=O)c3ccccc3n12)N1CCN(c2ccccn2)CC1,20,8,53*,21
CC(C)CC(=O)N1CCCC(c2nc(N3CCOCC3)ncc2-c2cccnc2)C1 (centres undefined),-5,-3,10,-1
Cc1ccc(Cn2nnc(-c3ccccc3Cl)n2)cc1,64*,12,16,15
COc1ccc2nc(C(=O)NCc3ccc4c(c3)OCO4)cn2n1,1,2,0,-6
CSc1ncccc1C(=O)Nc1ccnn1Cc1ccccc1,-9,-5,-8,-12
COc1ccc(Cl)cc1C(=O)Nc1nnc2n1CCCS2,3,2,-2,-2
O=C1N(Cc2ccc(F)cc2)CCN1c1ccc2c(c1)CCC2,52*,27,31*,27
O=C(Cc1ccccc1)N1CCC(c2nc3c(nnn3Cc3ccc(F)cc3)c(=O)[nH]2)CC1,16,4,31*,3
Cc1ccc(S(=O)(=O)N2CCOC23CCN(C(=O)c2ccccc2)CC3)cc1,16,12,33*,9
Cc1cc(C(=O)N2CC(C(=O)Nc3ccc4c(c3)OCCO4)C2)no1,5,-9,-35,-23
CCc1nc(-c2cccc(NC(=O)c3ccc(C#N)cc3F)c2)no1,51*,11,24,43*
COc1ccc(CN2CCC(c3nc4ncccc4[nH]3)CC2)c(OC)c1,0,3,-30,5
Cc1ccc(-c2n[nH]n3c2nc(=O)c2ccc(C(=O)NC4CC4)cc23)cc1,-15,-8,-36,0
COC(=O)c1cn(CC(=O)NCCOc2ccc(Cl)cc2)c2ccccc12,13,15,44*,27
COc1ccccc1CNCc1c(C(=O)O)n(Cc2ccc(F)cc2Cl)c2cc(C)ccc12,8,9,18,20
O=S1(=O)CCN(Cc2cccnc2)c2c(F)nc(N3CCOCC3)c(F)c21,8,7,-5,54*
SMILES,USP28 block,OTUD3 inh,USP30 block,USP17 inh
CCS(=O)(=O)c1ccc2oc([C@H]3CCN(C4CCC4)C3)nc2c1,-24,-25,-72,-58
CC1=C(c2ccc(F)cc2)S(=O)(=O)N=C1Nc1ccc(Cl)cc1,5,11,0,56*
O=C(COC(=O)c1ccc(NS(=O)(=O)c2ccc(F)c(F)c2)cc1)Nc1ccc(OCc2ccccc2)cc1,-5,5,1,7
O=C(COc1cccnc1[N+](=O)[O-])N1CCC(Cc2ccccc2)CC1,-4,-1,26,-14
COc1cccc(N2CCN(c3nc(-c4ccccc4F)no3)CC2)c1,0,-2,7,-5
Cc1ccccc1-c1noc(-c2cn(Cc3ccc(NC(=O)Cc4ccccc4)cc3)cn2)n1,37*,6,69*,60*
Cc1cc(C)cc(-n2ccn3c(CCC(=O)Nc4cccc(F)c4)nnc3c2=O)c1,-7,-8,-9,1
Cc1cccc(CNS(=O)(=O)c2ccc(-c3cc(C(F)(F)F)on3)s2)c1,10,14,19,43*
Cn1c(N2CCCC(C(=O)NCCCN3CCOCC3)C2)cc(=O)n(C)c1=O (centres undefined),10,13,16,3
COc1ccc(-c2c(NC(=O)C3COc4ccccc4O3)n[nH]c2C)cc1OC (centres undefined),32*,8,11,0
C=C1O[C@](CO)(n2cnc3c(N)ncnc32)[C@@H](O)[C@H]1O,-9,-3,-16,-19
Cc1nc(SCC(=O)NC(C)c2ccccc2)c2oc3ccccc3c2n1 (centres undefined),1,21,0,38*
CCN1C[C@H]2CCN(C(=O)c3ccn[nH]3)CC[C@H]2S1(=O)=O,-9,-8,-12,-10
CC(Oc1ccc(F)cc1)C(=O)Nc1ccccc1Br (centres undefined),3,8,7,10
Cc1ccccc1Cc1nc(-c2ccc(=O)[nH]c2)no1,84*,8,-1,3
CC(O)[C@@H](NC(=O)C1(c2ccccc2)CCN(C(=O)[C@@H]2Cc3ccccc3CN2C(=O)OC(C)(C)C)CC1)C(=O)O (some centres undefined),-14,0,-10,2
CC1=C(c2ccc(F)cc2)S(=O)(=O)N=C1Nc1cccc(F)c1,1,1,10,-45
COc1ccc(CC(=O)Nc2c(NCc3ccccc3)c3ccccc3oc2=O)cc1,34*,14,75*,85*
CC(C)c1nnc(-c2ccc(=O)n(CC(=O)Nc3ccccc3)c2)o1,0,-4,0,.
CCOc1ccc2nc(-n3nc(C)c4c3NC(=O)CC4c3cc(C)sc3C)sc2c1 (centres undefined),3,-3,36*,2
Cc1nc(-c2noc3ccc(C(=O)NC4CCCC4)cc23)co1,17,14,33*,32*
CN1C[C@H]2CCN(C(=O)NCCc3c[nH]c4ccccc34)C[C@H]21,-14,-5,-2,-9
COc1ccccc1CC(=O)Nc1nc2ccccc2[nH]1,3,-2,15,60*
COc1cccc(C(=O)N2CC[C@@H]3Oc4ccccc4S(=O)(=O)N(C)[C@H]3CC2)c1,13,6,-57,-4
COc1ccc(C(C)C)cc1S(=O)(=O)Nc1cccc(C)n1,8,7,29,6
CCCc1cc(=O)n2[nH]c(COc3ccccc3)c(-c3ccccc3)c2n1,40*,13,55*,40*
N#Cc1ccccc1OCC(O)CS(=O)(=O)c1ccc(Cl)cc1 (centres undefined),0,0,-30,-14
COc1ccccc1-c1cc(NC(C)=O)c2ncc(-c3ccc(S(C)(=O)=O)cc3)n2c1,-7,-16,-42,39*
COc1cc(OC)cc(-n2c(=O)c3sccc3n(CC(=O)c3ccc(Cl)cc3)c2=O)c1,11,9,30*,35*
Cc1cc(-c2ccc(S(=O)(=O)NCCc3ccccc3)s2)on1,20,10,35*,29
